Results as given in PubChem BioAssay (NCI).
About 79,000 compounds went through this panel and 15% of them were active in at least one assay; those are over-represented in the sample as a whole. Activity calls are given as the source filed them. Rule as the data show it: active = growth inhibition above about 70%; inactive = the rest.

Key:
[1] = NCI Yeast Anticancer Drug Screen. Data for the rad52 strain (AID 147);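 also: 0% = growth of vehicle-treated control cultures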; conditions: S. cerevisiae rad52 mutant growth inhibition, hits give high values
Method in brief: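 Here a repair-compromised yeast strain receives each compound; its growth is then quantified and normalised to vehicle-only controls.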

[2] = NCI Yeast Anticancer Drug Screen. Data for the wt1 strain (AID 149);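 also: 0% = growth of vehicle-treated wt1 cultures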; conditions: S. cerevisiae wt1 strain (SPY 50644) growth inhibition, hits give high values
Method in brief: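 Readout: yeast growth inhibition, normalised to vehicle controls, in the wt1 strain exposed to test compounds.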

[3] = NCI Yeast Anticancer Drug Screen. Data for the rad50EPP+ strain (AID 151);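 also: 0% = growth of vehicle-treated control cultures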; conditions: S. cerevisiae rad50 mutant strain, hits give high values
Method in brief: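 Read-out is yeast growth inhibition relative to vehicle; cells used were the rad50EPP+ strain.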

[4] = NCI Yeast Anticancer Drug Screen. Data for the mgt1 strain (AID 153); conditions: S. cerevisiae mgt1 mutant growth inhibition, hits give high values
Method in brief: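 Measured: inhibition of mgt1 yeast growth by compound, normalized to vehicle-treated cultures.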

[5] = NCI Yeast Anticancer Drug Screen. Data for the rad50 strain (AID 155);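 also: 0% = growth of vehicle-only cultures of the same strain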; conditions: S. cerevisiae rad50 strain growth inhibition, hits give high values
Method in brief: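 Compounds were tested on a yeast strain with an engineered DNA damage repair alteration; the reported value is growth inhibition normalised to vehicle treatment.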

[6] = NCI Yeast Anticancer Drug Screen. Data for the mec2-1 strain (AID 157); conditions: S. cerevisiae mec2-1 strain, hits give high values
Method in brief: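 Using mec2-1 yeast: add compound, measure growth, express inhibition versus vehicle-treated cultures.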

[7] = NCI Yeast Anticancer Drug Screen. Data for the rad14 strain (AID 159);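 also: 0% = growth of vehicle-treated control cultures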; conditions: S. cerevisiae rad14 strain growth inhibition, hits give high values
Method in brief: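 Compound-treated yeast with a defined DNA-repair lesion; growth inhibition normalised to vehicle-treated cultures.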

[8] = NCI Yeast Anticancer Drug Screen. Data for the sgs1 mgt1 strain (AID 161);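 also: 0% = growth of cultures given vehicle only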; conditions: S. cerevisiae sgs1 mgt1 strain, hits give high values
Method in brief: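 Percent growth inhibition was derived by comparing compound-exposed mutant yeast with vehicle-exposed cultures. The strain carries alterations in DNA damage repair.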

[9] = NCI Yeast Anticancer Drug Screen. Data for the CLN2oe strain (AID 163);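 also: 0% = growth of vehicle-only control cultures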; conditions: S. cerevisiae CLN2oe strain, hits give high values
Method in brief: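 Whole-cell yeast growth assay. A strain engineered for altered cell-cycle control received compound, and inhibition relative to vehicle-treated cultures was recorded.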

[10] = NCI Yeast Anticancer Drug Screen. Data for the cln2 rad14 strain (AID 165);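 also: 0% = growth equal to vehicle treated cultures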; conditions: S. cerevisiae cln2 rad14 strain, hits give high values
Method in brief: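 Yeast strain cln2 rad14, bearing defects in cell cycle control and DNA repair, serves as the test system; values reflect growth inhibition compared with vehicle.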

[11] = NCI Yeast Anticancer Drug Screen. Data for the bub3 strain (AID 167); conditions: S. cerevisiae bub3 mutant strain, hits give high values
Method in brief: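 Growth of a checkpoint-deficient yeast mutant is measured after compound exposure. Values represent inhibition relative to vehicle.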

[12] = NCI Yeast Anticancer Drug Screen. Data for the wt2 strain (AID 169);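 also: 0% = growth of vehicle-treated yeast cultures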; conditions: S. cerevisiae wt2 strain growth inhibition, hits give high values
Method in brief: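 Treated yeast vs. vehicle-treated yeast: growth inhibition determined.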

[13] = NCI Yeast Anticancer Drug Screen. Data for the mlh1 strain (AID 171);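 also: 0% = growth of vehicle-treated control cultures of the same strain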; conditions: S. cerevisiae mlh1 strain growth inhibition, hits give high values
Method in brief: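 A yeast strain with a defined genetic lesion serves as the test organism. Cultures receive compound or vehicle, and growth is measured.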

[14] = NCI Yeast Anticancer Drug Screen. Data for the sgs1 strain (AID 173);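 also: 0% = growth of vehicle-only control cultures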; conditions: S. cerevisiae sgs1 mutant, hits give high values
Method in brief: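 A genetically defined yeast mutant is incubated with the test compound, and its growth is compared to that of the same strain given vehicle.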

[15] = NCI Yeast Anticancer Drug Screen. Data for the mlh1 rad18 strain (AID 175); conditions: S. cerevisiae mlh1 rad18 strain growth inhibition, hits give high values
Method in brief: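 Steps: expose repair-defective yeast to compound; measure growth; express inhibition against vehicle-treated controls.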

[16] = NCI Yeast Anticancer Drug Screen. Data for the rad18 strain (AID 177); conditions: S. cerevisiae rad18 mutant growth inhibition, hits give high values
Method in brief: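 Measured value is growth inhibition of a yeast strain bearing a DNA repair alteration, referenced to vehicle-treated cells.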

[17] = at 5.0 µM (retest, dose inferred, filed as 0.5)
[18] = at 50.0 µM (retest, dose inferred, filed as 5.0)

Measured: growth inhibition

CC1CCN(CCC(=O)c2ccc(Cl)cc2)CC1
inactive: [1]; at 1.2 µM 4% | [1]; at 3.7 µM 8% | [1]; at 11.0 µM 28% | [1]; at 33.0 µM 41% | [1]; at 100.0 µM 53% | [2]; at 1.2 µM -1% | [2]; at 3.7 µM -1% | [2]; at 11.0 µM -1% | [2]; at 33.0 µM 7% | [2]; at 100.0 µM 16% | [3]; at 1.2 µM -1% | [3]; at 3.7 µM -1% | [3]; at 11.0 µM -1% | [3]; at 33.0 µM -2% | [3]; at 100.0 µM -7% | [4]; at 1.2 µM -1% | [4]; at 3.7 µM 4% | [4]; at 11.0 µM 20% | [4]; at 33.0 µM 35% | [4]; at 100.0 µM 52% | [5]; at 1.2 µM 12% | [5]; at 3.7 µM 19% | [5]; [17] 5% | [5]; at 11.0 µM 32% | [5]; at 33.0 µM 52% | [5]; [18] 36% | [5]; at 100.0 µM 56% | [6]; at 1.2 µM 0% | [6]; at 3.7 µM 1% | [6]; [17] 9% | [6]; at 11.0 µM 3% | [6]; at 33.0 µM 17% | [6]; [18] 37% | [6]; at 50.0 µM 29.1% | [6]; at 100.0 µM 27% | [7]; at 1.2 µM 19% | [7]; at 3.7 µM 36% | [7]; at 11.0 µM 33% | [7]; at 33.0 µM 39% | [7]; at 100.0 µM 45% | [8]; [17] 16% | [8]; [18] 50% | [9]; at 1.2 µM 8% | [9]; at 3.7 µM 17% | [9]; at 11.0 µM 36% | [9]; at 33.0 µM 49% | [9]; at 100.0 µM 55% | [10]; [17] 14% | [10]; [18] 45% | [11]; at 1.2 µM 1% | [11]; at 3.7 µM 6% | [11]; [17] 18% | [11]; at 11.0 µM 11% | [11]; at 33.0 µM 24% | [11]; [18] 50% | [11]; at 100.0 µM 31% | [12]; at 1.2 µM 0% | [12]; at 3.7 µM 1% | [12]; at 11.0 µM 18% | [12]; at 33.0 µM 5% | [12]; at 100.0 µM 21% | [13]; at 1.2 µM 2% | [13]; at 3.7 µM 14% | [13]; at 11.0 µM 26% | [13]; at 33.0 µM 26% | [13]; at 100.0 µM 40% | [14]; at 1.2 µM 5% | [14]; at 3.7 µM 32% | [14]; at 11.0 µM 45% | [14]; at 33.0 µM 62% | [14]; at 100.0 µM 66% | [15]; [17] 21% | [15]; [18] 52% | [15]; at 50.0 µM 58.1% | [16]; at 1.2 µM 5% | [16]; at 3.7 µM 18% | [16]; at 11.0 µM 17% | [16]; at 33.0 µM 28% | [16]; at 100.0 µM 42%
active: [5]; at 50.0 µM 77.5% | [8]; at 50.0 µM 75.5% | [10]; at 50.0 µM 73.6% | [11]; at 50.0 µM 81.7%

C(=C\c1ccccc1)/COc1ccccc1C(N1CCOCC1)n1nc2ccccc2n1 (stereo not drawn)
active: [1]; at 33.0 µM 85% | [1]; at 100.0 µM 97% | [2]; at 33.0 µM 88% | [2]; at 100.0 µM 98% | [3]; at 100.0 µM 95% | [4]; at 33.0 µM 91% | [4]; at 100.0 µM 98% | [5]; at 33.0 µM 96% | [5]; [18] 98% | [5]; at 50.0 µM 98.1% | [5]; at 100.0 µM 97%
inactive: [1]; at 1.2 µM 3% | [1]; at 3.7 µM 3% | [1]; at 11.0 µM 13% | [2]; at 1.2 µM 32% | [2]; at 3.7 µM 36% | [2]; at 11.0 µM 33% | [3]; at 1.2 µM -5% | [3]; at 3.7 µM 1% | [3]; at 11.0 µM 25% | [3]; at 33.0 µM 64% | [4]; at 1.2 µM 8% | [4]; at 3.7 µM 9% | [4]; at 11.0 µM 20% | [5]; at 1.2 µM -6% | [5]; at 3.7 µM -21% | [5]; [17] -9% | [5]; at 11.0 µM 8% | [6]; at 1.2 µM -19% | [6]; at 3.7 µM -13%
